From PubChem BioAssay (NCI)
About 83,000 compounds went through this panel and 20% of them were active in at least one assay; those are over-represented in the sample as a whole.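 Percent growth is the endpoint: 0 to 100 indicates growth inhibition (40 means 60% inhibition), 0 means no net growth, and negative values indicate cell death.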 A number with no mark means an inactive call. Activity calls are given as the source filed them. The calls were made as follows: active = growth percent below 10; inactive = the rest.

Columns and labels:
Experiment in all cases: NCI-60 one-dose screen, 48 h (100 = growth as untreated, 0 = no growth, -100 = all killed)
Conditions in all cases: 10 µM unless noted
T-47D breast = test system: T-47D breast
BT-549 breast = test system: BT-549 breast
MDA-MB-435 melanoma = test system: MDA-MB-435 melanoma
SW-620 colon = test system: SW-620 colon
MCF7 breast = test system: MCF7 breast
HCT-116 colon = test system: HCT-116 colon
HCC-2998 colon = test system: HCC-2998 colon
KM12 colon = test system: KM12 colon

SMILES | growth (T-47D breast) | growth (BT-549 breast) | growth (MDA-MB-435 melanoma) | growth (SW-620 colon) | growth (MCF7 breast) | growth (HCT-116 colon) | growth (HCC-2998 colon) | growth (KM12 colon)
COc1ccc(-c2c3c(nc4n[nH]c(-c5ccc(Cl)cc5)c24)-c2ccccc2C(=O)C3=O)cc1 | 17% | 20.5% | -86.2% (active) | -66.1% (active) | 1.77% (active) | -44.5% (active) | -25.5% (active) | -20.6% (active)
COc1cnc2c(c1)C(=O)c1c-2n(CCCN2CCN(C)CC2)c(=O)c2cc([N+](=O)[O-])ccc12 | -57.2% (active) | -54.6% (active) | -93.8% (active) | -73% (active) | -40.1% (active) | -83.8% (active) | 95.1% | -29% (active)
CCC(=O)Oc1ccc(/C(=C(\C)c2ccccc2)c2ccc(OCCN(CC)CC)cc2)cc1 | 43.8% | 86.3% | 76.1% | 79.4% | 37.9% | 62.1% | 103% | 80.3%
N#CC1=C(N)Oc2c(ccc3ccccc23)C1c1cccs1 (stereo not drawn) | 64.3% | 25% | -31% (active) | 23.8% | 7.97% (active) | 8.25% (active) | 16.7% | 4.37% (active)
COc1ccccc1/C=C(/C(=O)c1ccccc1)c1ccccc1 | 103% | 92.4% | 107% | 101% | 110% | 83.5% | 107% | 98.1%
O=C1C=CC(=O)c2c1nc1n2CCCC1 | 86.7% | 95.2% | -68.5% (active) | 62.3% | 57.8% | 91.9% | 57.6% | 75%
CC(=O)Oc1cc2cnc3c4cc(OC(C)=O)c(OC(C)=O)cc4ccc3c2cc1OC(C)=O | 14.7% | 26.8% | 23.3% | 24.8% | 6.96% (active) | 5.17% (active) | 45.7% | 22.8%
NS(=O)(=O)N(c1cc(C(F)(F)F)cc(C(F)(F)F)c1)C1CCN(Cc2ccc(F)cc2)CC1 | 37.2% | 81% | 70.1% | 63.8% | 49.6% | 38% | -50.4% (active) | 40.2%
CCOC(=O)c1c2c(n3ccc(NC(=O)CCN(CC)CC)cc13)C(=O)c1ncccc1C2=O | 55.9% | 75.9% | 32.7% | 49.3% | -8.59% (active) | 49.3% | 83.1% | 63.5%
O=C(Cc1ccccc1)c1ccc(Cl)cc1 | 91.1% | 106% | 94.3% | 99% | 95.6% | 93.2% | 99% | 101%
O=C1C=CC(=O)N1c1ccc(Cc2ccc(N3C(=O)C=CC3=O)cc2)cc1 | 89.8% | 95.8% | 104% | 110% | 89.5% | 89% | 102% | 100%
COc1cnc2c(c1)C(=O)c1c-2n(CCCBr)c(=O)c2cc([N+](=O)[O-])ccc12 | 2.87% (active) | 25.5% | 11.4% | 12.1% | 1.77% (active) | -24.8% (active) | 13.7% | 1.44% (active)
CCN(CC)c1ccc(CNc2cc(C)nc3ccc(OC)cc23)cc1 | 80% | 79.6% | -16.5% (active) | -74.6% (active) | 76.7% | 54.8% | -92.6% (active) | 28.4%
Cc1csc2ccc(Cl)cc12 | 104% | 104% | 103% | 102% | 98.3% | 106% | 109% | 111%
COc1ccc(-c2cc(NC(=O)Nc3ccc(O)cc3)no2)cc1 | 70.5% | 64.5% | 67.6% | 76.3% | 70.2% | 90% | 82.7% | 20.8%
CCOC(=O)c1c2c(n3ccc(NC(=O)CCN4CCCCC4)cc13)C(=O)c1ncccc1C2=O | 44.6% | 58.5% | -61.8% (active) | -20.2% (active) | -61.1% (active) | -61.1% (active) | -66% (active) | -75.6% (active)

SMILES | growth (T-47D breast) | growth (BT-549 breast) | growth (MDA-MB-435 melanoma) | growth (SW-620 colon) | growth (MCF7 breast) | growth (HCT-116 colon) | growth (HCC-2998 colon) | growth (KM12 colon)
COc1cc2c(cc1O)CCc1cc(O)cc(OC)c1-2 | 98% | 79.9% | 96.2% | 109% | 97.8% | 93.7% | 110% | 97.4%
Nc1cc(-c2nc3sccn3c2-c2ccnc(NCCCNS(=O)(=O)c3ccc(F)cc3)n2)ccc1F | 15.4% | 52.2% | 22.9% | 54.7% | 37.4% | 36.8% | 90.3% | 59.7%
C/C(=C(/c1ccc(O)cc1)c1ccc(OCCN2CCCC2)cc1)c1ccccc1 | 28.5% | 64% | 39.9% | 67.8% | 22.2% | 41.2% | 66.3% | 51.6%
CCCCCCNC(=O)Oc1ccc(/C(=C(\C)c2ccccc2)c2ccc(OCCN(CC)CC)cc2)cc1 | 35.5% | 71.8% | 45.6% | 18.8% | 16.1% | 30.2% | 60% | 37.8%
O=C(CN1CCN(c2cc3c(cc2F)c(=O)c(C(=O)O)cn3C2CC2)CC1)Nc1cc(=O)[nH]c(=O)[nH]1 | 103% | 83.3% | 102% | 95.4% | 101% | 91.2% | 98.1% | 108%
CC/C(Cc1ccccc1)=C(/c1ccc(O)cc1)c1ccc(OCCN2CCCC2)cc1 | -25.2% (active) | 44.7% | -100% (active) | -78.4% (active) | -67.7% (active) | -87.1% (active) | -90.9% (active) | -75.4% (active)
COc1cc2nc3cc([N+](=O)[O-])ccc3c(NCCCNCC(C)(C)O)c2cc1OC | -40.6% (active) | -71.3% (active) | -85.8% (active) | -11.8% (active) | -33.5% (active) | -46% (active) | -70.2% (active) | -47.2% (active)
CC1(C)OCC2OC3(C(=O)O)OC(C)(C)OC3C2O1 (stereo not drawn) | 95.4% | 105% | 104% | 109% | 112% | 106% | 102% | 100%
O=C1c2cc3c(cc2-c2c1c1cc(F)c(F)cc1c(=O)n2C[C@H](O)CO)OCO3 | -9.55% (active) | 0.808% (active) | -11% (active) | 11.7% | 3.86% (active) | 3.5% (active) | 10.7% | 5.01% (active)
CC(=O)C1=C(O)C=C2Oc3c(C(=O)/C=C/c4c(Cl)cccc4Cl)c(O)c(C)c(O)c3[C@]2(C)C1=O | -20.2% (active) | -28.9% (active) | -11.6% (active) | 5.36% (active) | -11.2% (active) | -26.8% (active) | -59.6% (active) | -12.1% (active)
O=C(/C=C/c1cccc(Br)c1)c1ccccc1 | 52% | 76.6% | 80.9% | 69.9% | 12.6% | 47.1% | 96.4% | 70.9%
O=C(CCCN1CCOCC1)Nc1ccc(Cn2nnc3c2C(=O)c2nnn(Cc4ccc(NC(=O)CCCN5CCOCC5)cc4)c2C3=O)cc1 | -16.5% (active) | 42.6% | -78.9% (active) | 30.2% | -58.6% (active) | 0.281% (active) | 13.1% | 65.3%
COc1ccc2[nH]c(=O)c(/C=C/C(=O)c3ccc(Nc4nccc(-c5ccc6ccccc6c5)n4)cc3)cc2c1 | 97.2% | 98.9% | 108% | 97.1% | 92.8% | 91.1% | 104% | 93.3%
CN(CC(=O)N(Cc1ccc(C2CCCCC2)cc1)c1ccc(C(=O)NO)cc1)S(=O)(=O)c1c(F)c(F)c(F)c(F)c1F | 11.2% | 93% | 99.1% | 20.1% | 24.9% | 75.6% | 84.2% | 99.4%
Oc1cc(O)c2c(=S)cc(-c3ccc(Cl)cc3)oc2c1 | 0.614% (active) | 38.4% | 25.9% | 41.5% | 6.22% (active) | 17.6% | 57.7% | 38.7%
